# The whole screen tested about 360,000 compounds, of which about 2,100 (0.58%) were called active. The entries come from a sample that favours actives as a whole. Values without a mark were called inactive.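 Rule for the calls: active = inhibition at 20 µM, scaled to each plate's controls, above about 33% (limit read from the data); inactive = the rest.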
# Biological target: 26S proteasome non-ATPase regulatory subunit 14 (Homo sapiens) (UniProt O00487)
# Experiment: Rpn11 (PSMD14) deubiquitinase inhibitors, primary screen, biochemical, fluorescence polarization, uHTS (AID 588493)
# Conditions: human 26S proteasome, Ub4-pepOG fluorescence polarization, at 20 µM, active compounds read high
# Sequence of 26S proteasome non-ATPase regulatory subunit 14 (Homo sapiens) (O00487 whole entry, looked up): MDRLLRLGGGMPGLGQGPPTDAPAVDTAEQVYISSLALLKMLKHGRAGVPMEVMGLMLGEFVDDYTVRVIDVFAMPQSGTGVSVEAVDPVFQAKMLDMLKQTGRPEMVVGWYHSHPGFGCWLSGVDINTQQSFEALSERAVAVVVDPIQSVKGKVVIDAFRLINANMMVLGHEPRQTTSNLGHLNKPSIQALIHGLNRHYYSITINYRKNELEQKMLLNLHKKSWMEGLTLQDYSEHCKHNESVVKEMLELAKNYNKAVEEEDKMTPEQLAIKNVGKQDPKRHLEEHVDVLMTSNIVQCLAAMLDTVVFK
row,SMILES,inhibition
1,Fc1cccc(F)c1CN1CCN(Cc2c(F)cccc2F)CC1,-4.8%
2,Cn1c(O)c(C(=Nc2ccc(F)cc2)c2ccccc2)c(=O)n(C)c1=O,-3.9%
3,COc1ccc(C2NCc3ccc4c(c3-n3cccc32)OCO4)cc1OC (stereo not given),7.6%
4,c1cc2c(c(NC3=NCCCS3)c1)CCCC2,3.9%
5,O=C(N/N=C/c1c(O)n(Cc2ccccc2)c(=O)[nH]c1=O)c1ccccc1,-6.7%
6,Cc1cccc(N2C(=O)NC(=O)/C(=C\c3cnn(-c4ccccc4)c3)C2=O)c1,119% (active)
7,COC(=O)C1=C(c2ccc(F)cc2OCc2ccccc2)C[C@@H]2CC[C@H]1N2C(=O)NCc1ccc(Cl)cc1,7.7% [20S core pre-blocked with epoxomicin]
8,O=C(C1CC(=O)N(C2CCCC2)C1)N1CCC2(CC1)OCCO2 (stereo not given),3.4%
9,COc1ccc(C2C=C(C)Oc3c2c(=O)oc2ccccc32)cc1OC (stereo not given),6% [20S core pre-blocked with epoxomicin]
10,CN(C)C(=O)Oc1ccc2c(c1)O/C(=C\c1ccccc1)C2=O,5.7%
11,CCc1cccc2c(C#N)cn(CC(=O)N3CCOCC3)c12,-6.2%
12,Cn1c(C(=O)N2CCC(C(=O)N3CCC4(CC3)OCCO4)CC2)cc2sccc21,3.9%
13,O=c1[nH]c(=O)n(CCc2ccccc2)c(O)c1/C=N/N1CCOCC1,5.5%
14,CCN1C(=O)C(=Cc2c(C)n(CC(=O)NCC3CCCO3)c3ccccc23)C(=O)N(CC)C1=S (stereo not given),62% (active)
15,O=c1[nH]c(=O)n(Cc2ccccc2)c(O)c1/C=N/Nc1c(F)c(F)c(F)c(F)c1F,41.6% (active)

# Reference: PubChem BioAssay AID588493 (Sanford-Burnham Center for Chemical Genomics, 2011)
